# According to ChEMBL document CHEMBL3988442, “University of Dundee, Small-Polar-MMV Screening Library” (2021):
# Screen size: about 48,000 compounds; about 13,000 (27%) showed an effect of 50% or more. The list shows a part of the results.
# System: Wolbachia pipientis
# Experiment: Anti-Wolbachia Cell-Based Screen
# Format: functional
# Design: scale not given: in the data most compounds retested in dose-response had high values
# Conditions: 5 µM
row,Compound,Percent Effect
1,Cc1nc(CN(C)C2CCN(CCCc3ccccc3)C2)no1 (configuration not stated),119.3%
2,CN(Cc1n[nH]c(=O)n1Cc1ccccc1F)S(C)(=O)=O,-17.4%
3,Cc1csc(C(C#N)C(=O)NCc2cccnc2)n1 (configuration not stated),-20.56%
4,NC(=O)c1cnc(NC2CC2)nc1CCNC(=O)Cc1ccccc1,131.4%
5,Cc1ncccc1C(=O)NC1CC(=O)N(CC(F)(F)F)C1 (configuration not stated),-0.2034%
6,Fc1ccc(OC2CCN(CCn3cncn3)CC2)cc1,1.97%
7,CN(C)c1nc2c(c(=O)[nH]1)CCN(C(=O)c1c[nH]c(=O)c(Cl)c1)C2,24.13%
8,CCN(C)CC1CCN(C(=O)NCCC2Cc3ccccc3C2)C1 (configuration not stated),-23.1%
9,Cc1ccc(C(=O)N2CCC(c3noc(-c4cccnc4)n3)CC2)cn1,104.3%
10,Cc1ccc(CNCC2Cn3nncc3CO2)o1 (configuration not stated),84.72%
11,CC(C)N1CCC(C(=O)N2CCC(C(O)c3nccn3C)CC2)CC1 (configuration not stated),119.5%
12,O=C(c1c2c(NCC3CC3)ncnc2n2ccccc12)N1CCOCC1,2.912%
13,CCc1nc(C2CCCN(C(=O)c3c(C)noc3C)C2)no1 (configuration not stated),106.3%
14,CN(Cc1cc(C2CC2)[nH]n1)C(=O)c1ccccc1C1CCNC1 (configuration not stated),6.983%
15,NC(=O)N1CCCC1COC(=O)c1ccc(F)cc1Br (configuration not stated),-14.4%
16,CC(C)(C)Cc1nnc(NCc2cccc(C#N)c2)o1,-57.27%
17,Cc1ccc(C(=O)N(C)Cc2ccc(Br)s2)c(=O)[nH]1,139.4%
18,COc1ccc(-n2ccnc2-c2cnc(C(C)C)nc2)cc1C(=O)O,-1.473%
19,CN(CC1CCOC1)c1ncc(Br)cn1 (configuration not stated),108.2%
20,FC(F)(F)c1cc(NCCn2ncnn2)nc(-c2cccnc2)n1,-6.298%
21,CC(=O)N1CC[C@]2(O)CCN(Cc3nc(C)c[nH]3)C[C@@H]2C1,-2.174%
22,CCC(CC)N(C)S(=O)(=O)c1ccc(CCNC(C)=O)s1,-16.74%
23,CCS(=O)(=O)N1CCN(C(C)c2ncc(-c3ccccc3)o2)CC1 (configuration not stated),106.9%
24,CCCC1(CO)CCCN(Cc2ncccn2)C1 (configuration not stated),-3.233%
25,CNc1cc2c(nn1)CCN(C(=O)c1cc(C)no1)C2,125.3%
26,Cc1cnn(CCNCC(=O)Nc2ccc(Cl)cn2)c1,6.715%
27,Cc1ccc(S(=O)(=O)N2CCOc3ccccc32)cc1C(=O)O,-0.06219%
